Source: PubChem BioAssay (NCATS)
Results filed as inconclusive are left out. The source made the active and inactive calls. The call rests on the fitted dose curve; in most records, active means well fitted activation curve with a large enough effect; inconclusive means small, poorly fitted or top-dose-only effect; inactive means no such curve, though single readings can be large or run the other way.

target: Rap guanine nucleotide exchange factor 3 (Homo sapiens) (UniProt O95398); assay: Confirmatory qHTS for agonist of cAMP-regulated guanine nucleotide exchange factor 3 (EPAC1) (AID 1645881); conditions: EPAC1 Rap1B BODIPY-GDP exchange fluorescence; series mostly up to 154 µM; activation: at the top concentration;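 further: EPAC1 catalysed release of BODIPY-GDP from Rap1B seen as fluorescence loss; 100% = effect of cAMP agonist control; nearly all actives have a fitted effect of over 75% in size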
Sequence (O95398 whole entry, looked up): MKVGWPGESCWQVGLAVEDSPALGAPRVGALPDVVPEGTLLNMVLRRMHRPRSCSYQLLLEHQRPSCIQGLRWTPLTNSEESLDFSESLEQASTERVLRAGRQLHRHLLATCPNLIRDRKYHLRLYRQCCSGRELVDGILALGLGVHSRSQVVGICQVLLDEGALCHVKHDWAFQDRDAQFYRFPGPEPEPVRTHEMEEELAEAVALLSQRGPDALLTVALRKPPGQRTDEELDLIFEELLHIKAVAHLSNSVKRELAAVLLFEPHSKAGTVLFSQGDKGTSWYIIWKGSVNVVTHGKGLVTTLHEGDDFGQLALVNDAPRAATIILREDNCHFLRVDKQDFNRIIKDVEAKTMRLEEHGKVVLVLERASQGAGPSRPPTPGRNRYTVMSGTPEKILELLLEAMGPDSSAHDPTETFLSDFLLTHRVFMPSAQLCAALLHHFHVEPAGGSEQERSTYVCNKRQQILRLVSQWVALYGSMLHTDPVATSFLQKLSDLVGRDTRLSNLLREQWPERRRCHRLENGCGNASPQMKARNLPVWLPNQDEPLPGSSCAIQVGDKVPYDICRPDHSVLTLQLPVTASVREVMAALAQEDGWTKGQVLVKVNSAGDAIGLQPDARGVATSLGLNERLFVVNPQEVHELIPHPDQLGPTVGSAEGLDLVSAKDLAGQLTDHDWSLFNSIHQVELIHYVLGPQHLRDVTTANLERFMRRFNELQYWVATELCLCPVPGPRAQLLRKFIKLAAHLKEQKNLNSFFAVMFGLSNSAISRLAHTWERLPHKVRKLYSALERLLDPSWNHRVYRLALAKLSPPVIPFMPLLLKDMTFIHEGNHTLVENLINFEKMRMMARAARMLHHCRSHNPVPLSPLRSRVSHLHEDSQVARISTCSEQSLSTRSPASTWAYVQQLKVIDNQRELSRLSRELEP

activation, inactive:
CCCCC(=O)N(C)c1c(CC)nc2c(OCc3ccc(C(F)(F)F)cc3)cccn12 15.4%
CC(C)=CCC[C@H](C)C[C@@H]1Cc2[nH][nH]c(=O)c2[C@H](c2ccc(F)cc2)O1 -34.2%
CCCCn1c(N)c(N(CCOC)C(=O)c2ccc(-c3ccc(C(C)=O)cc3)o2)c(=O)[nH]c1=O 11.9%
O=c1cc(CN2CCN(S(=O)(=O)c3cccc(Cl)c3)CC2)c2ccc(O)cc2o1 8.97%
O=C1NC[C@H](Cc2ccc(O)cc2)N(C[C@@H]2CCCN2C[C@H](Cc2ccc(O)cc2)N2C[C@H](Cc3ccccc3)N(CC3CCCCCC3)C(=O)C2=O)C1=O -16.8%
CCCCC1CC2=C(C(=O)OC(C)(C)O2)C(c2ccc(Cl)cc2)O1 (stereo not given) 0.507%
COc1cc(/C=C/C(=O)c2ccc3c(c2)OCCO3)cc(Br)c1OCC(=O)N(C)C 7.82%
CCOc1ccccc1NC(=O)C1COc2ccccc2O1 (stereo not given) 24.1%
CCOc1ccc(S(=O)(=O)Nc2nc3ccccc3nc2-n2ccc(=NC(=O)c3cccs3)cc2)cc1 12%
COc1cc(NC(=O)c2ccccc2NS(=O)(=O)c2ccc(Cl)s2)cc(OC)c1 13.7%
O=[N+]([O-])c1ccc(C=NNc2ccc(S(=O)(=O)O)cc2)cc1 -11%
Cc1cc2c(N)cccc2nn1 7.11%
Cc1cc(NC2=CC(=O)C(=O)c3ccccc32)no1 -1.91%
N#C/C(=C(/O)c1ccccc1F)c1nc2cc(C(F)(F)F)ccc2s1 -7.5%
C/C=C\C=C/C(=O)Nc1cccc(C2=NOC3(C2)C[C@H](C(N)=O)N(C(=O)c2ccc(OC)cc2)C3)c1 (stereo not given in full) 4.82%
